# Measurements taken from PubChem BioAssay.
# Several values for one entry are separate records, joined by “and”; a condition that tells them apart may be missing. Equal entries are not always repeated. Activity calls are given as the source filed them.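 How the source made its calls, unless noted: active means inhibition at or above 50% relative to wild type and mutant plate controls; inactive means inhibition below 50%.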
# Experiments:
# [1] = inhibitors of TNFa-induced NFkB p65 translocation, primary screen, imaging, HUVEC, MLSMR starter and 10KST1 sets (AID 438;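 active means inhibition above 20% together with a positive visual image hit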;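 further: compound added about 3h40 before a 20 min TNFalpha stimulation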;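 on inhibition: signal is the nuclear over cytoplasmic p65 intensity ratio per well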); conditions: HUVEC TNFa-induced p65 nuclear translocation; cell count: measured here: nuclei count (cytotoxicity indicator), at 2.08 µM; inhibition: at 2 µM, stronger effect = higher value, 0% TNFa-plus-vehicle, 100% no-TNFa wells
# [2] = inhibitors of mutant huntingtin aggregation, primary screen, imaging, exon1htt(103Q)mCFP cells, high-content imaging (AID 483;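 active means visual image review flags a hit and inhibition of aggregation exceeds 20%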;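 further: compound exposure lasted 3 days before fixation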;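 on nuclei count: percent of the per-plate median nuclei count of sample wells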); conditions: exon1htt(103Q)mCFP cell line, aggregate imaging, at 2 µM; inhibition of aggregation: stronger effect = higher value; nuclei count: measured here: cell count, toxicity
# [3] = inhibitors of E-selectin induction by TNFa, primary screen, imaging, HUVEC, immunofluorescence, MLSMR starter and 10KST1 sets (AID 487;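 active means visually confirmed hit in the image check and inhibition above 20%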;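 on inhibition: signal is fraction of cell area covered by stained E-selectin grains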;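 on nuclei count: 100% = median nuclei count of all wells on the same plate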); conditions: HUVEC TNFalpha-induced E-selectin immunofluorescence imaging, at 2 µM; inhibition: stronger effect = higher value; nuclei count: measured here: cell number, toxicity
# [4] = DUSP6 inhibitors restoring Erk phosphorylation by chemical complementation, primary imaging in DUSP6-transfected HeLa (AID 609;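 active means compounds giving at least 50% inhibition in the cell-based MKP-3 phosphatase rescue imaging test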;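 on inhibition: phospho-Erk level distribution per well compared with pooled transfected vehicle control wells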); conditions: HeLa MKP-3 transfected, phospho-Erk imaging KS statistic, at 10 µM, cells stimulated with TPA for 15 min
# [5] = biological target: Dual specificity protein phosphatase 6 (Homo sapiens) (UniProt Q16828); assay: as above; conditions: HeLa MKP-3 transfected, phospho-Erk imaging KS statistic; at 10 µM; stronger effect = higher value; cells stimulated with TPA for 15 min
# [6] = biological target: Voltage-gated potassium channel subunit beta-2 (Rattus norvegicus) (UniProt P62483); assay: KvBeta enzyme negative modulators, primary screen, biochemical, NADPH fluorescence (AID 622;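 active means fluorescence slope higher than the sample average by over 3 SD, cut at about -0.22 in these data, passing the limit was not always enough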;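 further: slope of raw intensity against log time taken from 70 to 1610 s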); conditions: recombinant KvBeta, 4-cyanobenzaldehyde reduction, at 10 µM, stronger effect = higher value
# [7] = biological target: Voltage-gated potassium channel subunit beta-2 (Rattus norvegicus) (UniProt P62483); assay: KvBeta positive modulators, primary screen, biochemical, NADPH fluorescence (AID 623;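 active means NADPH fluorescence slope more negative than the mean of all samples by about 3 SD, 99.7% confidence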;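 further: fluorescence intensity change per second fitted from 20 to 320 s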); conditions: Recombinant KvBeta, NADPH fluorescence decrease slope, 10 min; at 10 µM; stronger effect = lower value
# [8] = biological target: Alpha-2C adrenergic receptor (Homo sapiens) (UniProt P18825); assay: modulators of alpha2C/GIRK thallium flux, primary screen, cell-based, HEK293 alpha2C/GIRK1/2 (AID 624;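 active means fluorescence slope after compound addition differing from the mean of all screened samples at 99.7% confidence, in either direction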;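 further: slope of fluorescence ratio to pre-addition baseline per second over 15 to 24 s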); conditions: thallium flux BTC fluorescence, at 10 µM, actives lie on both sides
# [9] = biological target: Muscarinic acetylcholine receptor M4 (Homo sapiens) (UniProt P08173); assay: compounds altering M4/GIRK thallium flux, either direction, primary screen, M4 allosteric agonist project, cell-based, HEK293 M4/GIRK, BTC-AM (AID 625;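 active means fluorescence slope after compound addition differing from the mean of all tested samples at 99.7% confidence, mostly higher but some lower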;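 further: thallium influx through GIRK channels coupled to M4 in HEK293 cells with BTC-AM dye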); conditions: at 10 µM, actives lie on both sides
# [10] = inhibitors of larval lipid processing in zebrafish, primary screen, whole organism, PED6 fluorescence, gall bladder and intestine (AID 686;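 active means a full or partial loss of lipid-probe fluorescence in the fish gall bladder, intestine or both, judged by eye; inactive means no fluorescence loss, or compound toxic to the fish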;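 further: larvae 5 to 7 days old with five fish per well; signal comes from phospholipase A2 cleavage of quenched PED6 carried via bile; overnight exposure to compound and PED6 before scoring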); conditions: Zebrafish larvae PED6 lipid processing, fluorescence scoring; screened at 20 µM (by protocol)
# [11] = inhibitors of Chlamydomonas gravitaxis, primary screen, whole organism, Chlamydomonas reinhardtii, WT vs cilia-less mutant, absorbance, 96-well (AID 463189); conditions: OD600 absorbance, 2 days, at 10 µM, stronger effect = higher value;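 further: 0% = wild type cc124 cells in DMSO and 100% = ciliumless bld1 mutant cells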
# [12] = inhibitors of Sendai virus-induced IRF3 signaling, primary screen, TLR/RLR signaling modifier project, cell-based, Sendai virus stimulus, luciferase, 10K MLSCN set (AID 602276;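 active means inhibition at or above 50% at 10 µM; inactive means inhibition below 50%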;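 further: firefly luciferase from ISG56 promoter only with Renilla not read in this screen; 0% = Sendai virus plus DMSO and 100% = medium plus DMSO without virus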); conditions: HEK293 RL24 IRF3 luciferase reporter, at 10 µM, stronger effect = higher value
# [13] = inhibitors of poly I:C-induced TLR3 signaling, primary screen, cell-based, poly I:C stimulus, luciferase, 10K MLSCN set (AID 602277;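 active means inhibition of the reporter signal at or above 50%; inactive means inhibition below 50%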); conditions: HEK293-TLR3 RL24 IRF3 luciferase reporter, at 10 µM, stronger effect = higher value
# [14] = measured here: cell density z-score
# [15] = measured here: nuclear c-Myc green intensity z-score
# [16] = measured here: nuclear pErk red intensity z-score, stronger effect = higher value
# Chain of Voltage-gated potassium channel subunit beta-2 (Rattus norvegicus) (P62483 whole entry, looked up): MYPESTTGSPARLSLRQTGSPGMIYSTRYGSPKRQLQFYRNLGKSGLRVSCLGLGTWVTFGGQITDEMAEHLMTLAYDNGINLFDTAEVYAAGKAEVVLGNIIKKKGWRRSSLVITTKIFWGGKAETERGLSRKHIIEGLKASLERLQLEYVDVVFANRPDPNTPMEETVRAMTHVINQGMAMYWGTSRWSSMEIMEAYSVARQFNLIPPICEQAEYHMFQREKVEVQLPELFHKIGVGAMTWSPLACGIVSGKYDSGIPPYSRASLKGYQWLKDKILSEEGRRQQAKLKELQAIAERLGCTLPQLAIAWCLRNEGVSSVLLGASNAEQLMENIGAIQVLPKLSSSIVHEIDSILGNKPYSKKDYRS
# Chain of Dual specificity protein phosphatase 6 (Homo sapiens) (Q16828 whole entry, looked up): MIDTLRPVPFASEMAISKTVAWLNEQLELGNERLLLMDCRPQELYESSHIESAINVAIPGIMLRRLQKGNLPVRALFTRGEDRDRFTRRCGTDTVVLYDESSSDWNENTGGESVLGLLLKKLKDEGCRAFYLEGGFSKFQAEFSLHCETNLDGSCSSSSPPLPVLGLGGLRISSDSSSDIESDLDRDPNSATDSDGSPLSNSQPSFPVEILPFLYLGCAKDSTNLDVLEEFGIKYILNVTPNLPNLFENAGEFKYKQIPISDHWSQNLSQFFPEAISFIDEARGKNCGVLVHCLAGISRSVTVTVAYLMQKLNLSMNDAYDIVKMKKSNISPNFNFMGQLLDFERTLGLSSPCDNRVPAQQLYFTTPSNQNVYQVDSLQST
# Chain of Alpha-2C adrenergic receptor (Homo sapiens) (P18825 whole entry, looked up): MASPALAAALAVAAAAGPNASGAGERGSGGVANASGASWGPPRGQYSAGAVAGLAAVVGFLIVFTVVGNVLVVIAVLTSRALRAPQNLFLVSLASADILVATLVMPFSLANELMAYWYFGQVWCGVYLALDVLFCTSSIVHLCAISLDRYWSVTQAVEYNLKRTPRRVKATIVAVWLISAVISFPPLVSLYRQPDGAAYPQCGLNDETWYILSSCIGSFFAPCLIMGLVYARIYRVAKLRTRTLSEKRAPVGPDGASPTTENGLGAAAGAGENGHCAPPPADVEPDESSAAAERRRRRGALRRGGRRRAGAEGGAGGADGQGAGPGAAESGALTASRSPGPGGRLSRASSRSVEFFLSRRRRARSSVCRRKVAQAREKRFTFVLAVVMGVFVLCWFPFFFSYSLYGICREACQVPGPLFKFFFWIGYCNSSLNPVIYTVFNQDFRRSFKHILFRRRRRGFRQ
# Chain of Muscarinic acetylcholine receptor M4 (Homo sapiens) (P08173 whole entry, looked up): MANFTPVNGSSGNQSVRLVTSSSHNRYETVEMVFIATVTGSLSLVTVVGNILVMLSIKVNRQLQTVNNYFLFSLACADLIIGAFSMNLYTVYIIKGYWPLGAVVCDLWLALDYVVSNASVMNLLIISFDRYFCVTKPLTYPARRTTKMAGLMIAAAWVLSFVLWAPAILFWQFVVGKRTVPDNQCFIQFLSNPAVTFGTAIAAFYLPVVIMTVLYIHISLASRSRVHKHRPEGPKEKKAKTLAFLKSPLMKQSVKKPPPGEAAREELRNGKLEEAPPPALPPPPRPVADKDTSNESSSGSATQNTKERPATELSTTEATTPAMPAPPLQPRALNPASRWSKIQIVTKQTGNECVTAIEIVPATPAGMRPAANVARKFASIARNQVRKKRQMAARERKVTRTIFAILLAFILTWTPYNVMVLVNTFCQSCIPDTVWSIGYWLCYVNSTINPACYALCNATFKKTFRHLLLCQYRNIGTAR
SMILES,cell count [1],inhibition [1],inhibition of aggregation [2],nuclei count [2],inhibition [3],nuclei count [3],"z-score [4, 14]","z-score [4, 15]","z-score [4, 16]",inhibition [5],fluorescence slope [6],NADPH fluorescence slope [7],slope [8],fluorescence slope [9],outcome [10],inhibition [11],inhibition [12],inhibition [13]
Cc1c(C2Nc3ccccc3NC3=C2C(=O)CC(C)(C)C3)cnn1C (stereo unspecified),678,34.8% (active),-2% (inactive),115%,-16.2% (inactive),101%,0.508,-0.847,-0.607,14.7% (inactive),-0.548 (inactive),-2.1e-05 (inactive),0.00605 (inactive),0.00628 (inactive),inactive,14.4% (inactive),35.1% (inactive),99.4% (active)
Cc1ccc(C)c(OCCCC(C)(C)C(=O)O)c1,624,-1.4% (inactive),26.1% (inactive),107%,-52.3% (inactive),122%,0.389,0.0218,0.246,7.39% (inactive),-0.536 (inactive),-3.5e-05 (inactive),0.00591 (inactive),,inactive,36% (inactive),17.7% (inactive),39.7% (inactive)
Nc1nc2ccc(OC(F)(F)F)cc2s1,540,-0.5% (inactive),-1.7% (inactive),86.1%,-27.8% (inactive),107%,2.05,-1.62,-0.877,36.7% (inactive),-0.427 (inactive),2.4e-05 (inactive),0.00474 (inactive),,inactive,4.87% (inactive) and -11.8% (inactive),-14.6% (inactive),-58.1% (inactive)
Cc1cccc(OCC(=O)N2CCC(N3CCCCCC3)CC2)c1,395,-7.8% (inactive),17.2% (inactive),97.5%,-247% (inactive),128%,1.59,1.35,-0.179,5.57% (inactive),-0.384 (inactive),-4.7e-05 (inactive),0.00464 (inactive),,inactive,17.1% (inactive),-0.464% (inactive),3.84% (inactive)
O=C(COc1ccccc1)Nc1ccc(-c2nnc(-c3ccco3)o2)cc1,458,-4.3% (inactive),7.5% (inactive),101%,-252% (inactive),102%,-2.58,1.43,-0.658,3.97% (inactive),-0.499 (inactive),-2.1e-05 (inactive),0.00796 (inactive),,inactive,-15.4% (inactive),-55.4% (inactive),-103% (inactive)
NS(=O)(=O)c1cc2c(cc1Cl)NC(C1C[C@H]3C=C[C@@H]1C3)NS2(=O)=O (stereo partly specified),536,-8.9% (inactive),-11.7% (inactive),102%,6.1% (inactive),120%,0.229,0.164,0.0197,-6.41% (inactive),-0.525 (inactive),-1.3e-05 (inactive),0.00377 (inactive),,inactive,20.5% (inactive),-6.01% (inactive),-8.05% (inactive)
C/C=C(/C(=C/C)c1ccc(O)cc1)c1ccc(O)cc1,603,-14.5% (inactive),10.1% (inactive),112%,-76% (inactive),132%,-0.991,-0.543,0.777,13.3% (inactive),-0.459 (inactive),-5.4e-05 (inactive),0.00464 (inactive),,inactive,25.6% (inactive),8.63% (inactive),33.1% (inactive)
CCOc1nc(SCCOc2ccccc2)nc(N(C)C)n1,397,-7.1% (inactive),4.3% (inactive),54%,-68.5% (inactive),113%,0.798,-0.437,-0.913,22.8% (inactive),-0.395 (inactive),1.4e-05 (inactive),0.00398 (inactive),,inactive,28.4% (inactive),0.0705% (inactive),-11.2% (inactive)
CC(C)CCNC(=O)[C@H](CC(C)C)NC(=O)[C@H]1O[C@@H]1C(=O)O,625,-6.9% (inactive),11.7% (inactive),98.3%,-39.7% (inactive),134%,0.0708,0.541,0.76,9.37% (inactive),-0.496 (inactive),-1.1e-05 (inactive),0.00458 (inactive),,inactive,10.6% (inactive),10.1% (inactive),34.8% (inactive)
NC(Cc1ccc(Oc2ccc(O)cc2)cc1)C(=O)O (stereo unspecified),563,-6.8% (inactive),-8.1% (inactive),103%,-19.7% (inactive),103%,-0.271,-1.56,-0.79,3.45% (inactive),-0.495 (inactive),-5.7e-05 (inactive),0.00414 (inactive),,inactive,-4.82% (inactive),11.4% (inactive),24.4% (inactive)
